Out of some 230,000 compounds screened, about 1,500 (0.65%) were called active.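 How the source made its calls: active means pattern-corrected inhibition of lipid staining of at least 50% with the nuclear-stain viability signal not falling by more than 50%; inactive means the rest, inconclusive results apart.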 This excerpt belongs to a sample that is enriched for actives.
Assay: TAG lipid buildup reduction in H9c2 cells – cell-based, uHTS, fluorescence, primary screen (AID 651582);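 on inhibition: 0% = DMSO wells and 100% = triacsin C control wells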
Conditions: Nile Red lipid (TAG) fluorescence, at 12.5 µM, cells loaded with 200 µM oleic acid; DAPI nuclei signal change (viability), lower = more cytotoxic: measured here: DAPI nuclei count viability; inhibition: stronger effect = higher value

| Compound | DAPI nuclei signal change (viability), lower = more cytotoxic | inhibition |
| --- | --- | --- |
| CN(C)C(=O)c1cccc(-c2cnc3c(NC=O)cc(-c4ccc(C(=O)N5CCOCC5)cc4)cn23)c1 | -40.1% | 52.5% (active) |
| Cc1ccccc1OCC(=O)Nc1ccc(N2CCN(C(=O)C(C)C)CC2)c(Cl)c1 | -3.43% | 53.8% (active) |
| O=C(Nc1ccccc1Cl)Nc1cccc2cccnc12 | 2.86% | 20.5% (inactive) |
| COc1ccccc1NC1=NC2(CCCC2)N=C(N)N1 | -8.79% | 8.65% (inactive) |
| COc1ccc2nc(SCC(=O)Nc3c(C)cc(C)cc3C)[nH]c2c1 | -8.51% | 24.4% (inactive) |
| Cc1ccccc1OCC(=O)Nc1ccc2c(c1)ncn2C | 5.22% | 2.71% (inactive) |
| COc1ccc(CN2CCN(C(=O)c3cc(C4CC4)nn3-c3ccccc3)CC2)cc1F | -2% | 7.6% (inactive) |
| COc1ccc(C(=O)N2CCCCC2c2cc(C(=O)Nc3ccc(F)c(Cl)c3)no2)cc1 (stereo not given) | -1.17% | 2.9% (inactive) |
| COc1ccc(-c2csc(-c3cccs3)n2)cc1OC | -4.83% | -5.04% (inactive) |
| COc1ccc2[nH]c3c(c2c1)CCN1C(=O)C(CC(=O)NCCCN(C)C)C[C@H](C(=O)N2CCOCC2)[C@@]31CCC1CCCC1 (stereo not given in full) | -19.4% | 31.2% (inactive) |
| COc1ccc(-c2c(C#N)cnc(C)c2C)c(O)c1OC | -5.41% | 12.5% (inactive) |
| COC(=O)Nc1nc2ccc(Sc3ccccc3)cc2[nH]1 | -43.5% | 58.7% (active) |
| COc1cc(Cl)c(C)cc1NC(=O)CSc1nnc(CN2CCCC2)o1 | 4.62% | 1.12% (inactive) |
| CC(=O)CC(CC(=O)NC1CCCCC1)c1ccccc1 (stereo not given) | 1.1% | 2.67% (inactive) |
| O=c1c(Cl)c(NC2CC2)cnn1-c1ccccc1 | -5.81% | -2.29% (inactive) |
| O=C(Nc1ccc2oc(-c3ccc4ccccc4c3)nc2c1)c1cccs1 | 21.1% | 33% (inactive) |
| COc1cccc(-n2c(=S)sc3c(=O)n(-c4ccccc4OC)c(SCC4OCCO4)nc32)c1 | -13.5% | 20.8% (inactive) |
| CC(=O)NC12CC3CC(C1)CC(C(=O)N1CCN(C(=O)c4ccco4)CC1)(C3)C2 | 0.13% | -4.34% (inactive) |
| Nc1ccccc1SC(C[N+](=O)[O-])c1ccccc1 (stereo not given) | -46.5% | 63.9% (active) |
| CC(=O)NC(c1ccccc1)c1nc(-c2cccc(C(C)C)c2)cs1 (stereo not given) | -1.3% | 8.58% (inactive) |
| CC1CN(Cc2ccco2)C(=S)N(c2ccccc2)C1=O (stereo not given) | -1.49% | -14.4% (inactive) |
| COc1ccc(NC(=O)CSc2nnc(C3CC3)n2C)cc1S(=O)(=O)N1CCCCC1 | 9.15% | -10.9% (inactive) |
| COc1ccc(OCC(=O)NNC(=O)c2ccc(-c3ccccc3)cc2)cc1 | -4.12% | -6.97% (inactive) |
| O=C1c2ccccc2C(=O)c2c1cccc2N1CCN(C/C=C/c2ccccc2)CC1 | 3.54% | 59.1% (active) |
| CCCn1c(N)c(C(=O)CSc2nnc(Cc3cccs3)n2C2CC2)c(=O)[nH]c1=O | -3.34% | 5.02% (inactive) |
| CCCNC(=O)C1(C)CCN(C(=O)c2ccc(F)cc2Cl)C1 (stereo not given) | 8.17% | 2.28% (inactive) |
| O=C(NN=Cc1ccccc1)c1ccccc1 | 1.87% | -3.23% (inactive) |

| Compound | DAPI nuclei signal change (viability), lower = more cytotoxic | inhibition |
| --- | --- | --- |
| CCc1ccc(OCC(O)CN2CCN(CCO)CC2)cc1 (stereo not given) | 4.43% | -3.68% (inactive) |
| COc1ccccc1C1C2=C(COC2=O)Nc2cc3c(cc21)OCO3 (stereo not given) | -19.2% | 58.6% (active) |
| COc1cc(C(=O)NCC(c2ccco2)N2CCCC2)ccc1OCc1ccccc1 (stereo not given) | 9.22% | 5.54% (inactive) |
| O=C(CSc1nc(Nc2ccccc2)nc(N2CCOCC2)n1)Nc1cc(Cl)ccc1O | -18.9% | 34.4% (inactive) |
| Cc1nn(C)cc1/C=N/NC(=O)c1sc2ccccc2c1Cl | 6.2% | -14.7% (inactive) |
| CCCOc1ccccc1C1CC(=O)Nc2cc3c(cc21)OCO3 (stereo not given) | -7.65% | 28.7% (inactive) |
| CCN(CC)CCC(c1cc(OC)c(OC)c(OC)c1)c1c(OC)cc(OC)c2c(-c3ccccc3)cc(=O)oc12 (stereo not given) | -19.6% | 30.8% (inactive) |
| CN(CC1CCCO1)S(=O)(=O)c1ccc(C(=O)Nc2ccc([N+](=O)[O-])cc2)cc1 (stereo not given) | 3.29% | -15.4% (inactive) |
| CN(C(=O)c1cccc(NC(=O)Cc2ccc(NC(=O)C3CCN(C(=O)C4CCCCC4)CC3)cc2)c1)C1CCC1 | -0.027% | -1.1% (inactive) |
| CN(C)CCNC(=O)c1cccc(-c2cnc3c(NC=O)cc(-c4cccc(C(F)(F)F)c4)cn23)c1 | -5.39% | 55.2% (active) |
| O=[N+]([O-])c1cccc(C=NN=Cc2ccccc2O)c1 | -6.09% | 3.14% (inactive) |
| COc1ccc(Nc2ccc3ccccc3c2)cc1 | 8.55% | 8.64% (inactive) |
| COc1ccc(-c2cc(C(F)(F)F)nc(S(C)(=O)=O)n2)cc1OC | -22.6% | 52.7% (active) |
| Cc1cc(NC(=O)CSc2nc3c(cc2C#N)CCCCC3)no1 | 24% | 6.4% (inactive) |
| O=C(OCCN1C(=O)c2ccccc2C1=O)[C@@H]1CC(O)CN1S(=O)(=O)c1ccccc1[N+](=O)[O-] (stereo not given in full) | -0.22% | -9.02% (inactive) |
| CCC1CCCCN1C(=S)NC(=O)c1ccco1 (stereo not given) | -3.85% | -2.4% (inactive) |
| Cc1ccc(OCCNC(=O)c2cccc(S(=O)(=O)N3CCN(Cc4ccccc4)CC3)c2)cc1 | 3.36% | -7.75% (inactive) |
| CC(C)(C)OC(=O)C[C@@H]1C/C=C\C[C@@H](CC(=O)N(CCO)Cc2ccccc2)C(=O)N[C@H](Cc2ccccc2)COC1=O | -3.76% | 9.88% (inactive) |
| CCCOC(=O)c1[nH]c2c(c1C)C(=O)CC(c1cccs1)C2 (stereo not given) | -13.9% | 64.7% (active) |
| Cn1cncc1C#Cc1c(-c2ccsc2)sc2ccccc12 | 7.19% | -0.161% (inactive) |
| Cc1c(NS(=O)(=O)c2cccc(C(=O)Nc3ccc(SC(F)F)cc3)c2)c(=O)n(-c2ccccc2)n1C | -2.02% | -3.28% (inactive) |
| CCCOC(=O)c1[nH]c2c(c1C)C(=O)CC(c1cc(OC)c(OC)c(OC)c1)C2 (stereo not given) | -10.1% | -26.3% (inactive) |
| CCOC(=O)N1CCN(C(=O)c2ccccc2N(Cc2ccccc2)S(=O)(=O)c2ccc(OC)cc2)CC1 | -41% | 53.3% (active) |
| CCc1ccc(-n2c(=S)sc3c(=O)n(-c4ccccc4OC)c(=S)[nH]c32)cc1 | 8.9% | -2.37% (inactive) |
| CCOCCC(=O)Nc1ccc2c(c1)c(=O)n(C)n2-c1ccc2ccccc2c1 | -27.1% | 52.9% (active) |
| Cc1nnc(N/N=C/c2cccs2)[nH]c1=O | 4.89% | 29.3% (inactive) |
| COc1cc(NC(=O)c2[nH]cnc2C(N)=O)cc(C(=O)Nc2cccc(C(F)(F)F)c2)c1 | -14.2% | 53.7% (active) |

| Compound | DAPI nuclei signal change (viability), lower = more cytotoxic | inhibition |
| --- | --- | --- |
| CN(C)S(=O)(=O)c1cccc(NC(=O)COc2ccc3ccccc3c2)c1 | -8.57% | -14% (inactive) |
| N#Cc1ccc(Oc2ccc(C(F)(F)F)cc2NC(=O)c2ccc(F)cc2)cc1 | 4.06% | -7.23% (inactive) |
| CCOC(=O)Cc1ncccc1C(=O)Nc1ccc(OC(F)(F)F)cc1 | -10.3% | -0.736% (inactive) |
| O=C(C1Cc2ccccc2CN1C(=O)c1ccco1)N1CCN(c2ccccc2)CC1 (stereo not given) | 0.303% | 25.4% (inactive) |
| CCN1C[C@@H]2[C@@H]3C(=O)N(Cc4ccccc4)C(=O)[C@@H]3[C@](C)(C1=O)N2C(=O)c1ccc(C(C)(C)C)cc1 | -6.19% | 19.2% (inactive) |
| COc1cc(NC(=O)c2cc(-c3ccc(F)cc3OC(C)C)n[nH]2)cc(OC)c1OC | -6.58% | 5.57% (inactive) |
| O=C(Cc1cccc2ccccc12)Nc1ccc2oc(-c3ccccc3)nc2c1 | -5.68% | 55.2% (active) |
| OC(c1ccc(Cl)cc1)c1ncc(-c2ccc(Cl)cc2)[nH]1 (stereo not given) | 11% | -53.7% (inactive) |
| CC(C)OC(=O)c1ccc(NCc2cc(O)ccc2O)cc1Cl | -60.3% | 108% (inactive) |
| CCC(=O)N1CCN(c2ccccc2NC(=O)COc2cccc(C)c2C)CC1 | -0.0457% | -24.8% (inactive) |
| COc1ccc(OCCNC(=O)c2cc(C3CC3)nc3c2cnn3C(C)C)cc1 | -4.88% | -39.8% (inactive) |
| C/C(=N\Nc1ccc(Cl)nn1)c1ccccc1O | -30.3% | 59.1% (active) |
| C=C1CCC(N(O)c2cc(C)on2)C(=C)CCC2C1CC2(C)C (stereo not given) | 2.7% | -2.19% (inactive) |
| COc1cc(C(O)c2nc(-c3cnn(C)c3)cs2)ccc1F (stereo not given) | -5.42% | -0.779% (inactive) |
| CN1CCC(N(C)S(=O)(=O)c2ccc(NC(=O)c3cccc(C#N)c3)cc2)CC1 | -3.7% | 15.9% (inactive) |
| CCN(c1ccccc1)S(=O)(=O)c1ccc(C(=O)Nc2ccccc2OC)cc1 | 2.43% | 4.73% (inactive) |
| COc1ccc(-c2cc(NC=O)c3ncc(-c4cc(OC)c(OC)c(OC)c4)n3c2)c(OC)c1 | -24.8% | 52.6% (active) |
| O=C(Nc1cccc(C(=O)O)c1)/C(=C\c1ccccc1)NC(=O)c1ccc(Br)o1 | -3.36% | 6.66% (inactive) |
| Cc1c(C(=O)NNC(=O)c2ccncc2)oc2ccccc12 | -11% | 8.91% (inactive) |
| Nc1ccccc1Sc1ccc(C(F)(F)F)cc1[N+](=O)[O-] | 8.68% | -15.4% (inactive) |
| CCN(CC)C(=O)C1=C(C)N(Cc2ccccc2)C(=O)C(CC(=O)NC(c2ccccc2)c2ccccc2)C1 (stereo not given) | -1.27% | 22.4% (inactive) |
| O=c1cc(N2CCN(Cc3ccccc3)CC2)c(-c2ccccc2)n[nH]1 | -7.21% | 20.7% (inactive) |
| CN(Cc1ccc(CNC[C@H]2O[C@@H](n3cnc4c(N)ncnc43)[C@H](O)[C@@H]2O)o1)S(C)(=O)=O | 2.25% | 3.67% (inactive) |
| CC(=O)NCc1ccc(-c2csc(NC(=O)CCCc3nc4ccccc4c(=O)[nH]3)n2)cc1 | 0.981% | 12% (inactive) |
| C=CCn1c(SCC(=O)NCC2CCCO2)nc2sc(C)c(C)c2c1=O (stereo not given) | 4.45% | -8.48% (inactive) |
| O=C1CC2(CCN(C(=O)COc3ccc(F)cc3)CC2)Oc2ccccc21 | -14.6% | 21.4% (inactive) |

Source: PubChem BioAssay AID651582 (Sanford-Burnham Center for Chemical Genomics, 2012)
